Test results as given in the supplement of paper PMC8728848.
Many of the other results were omitted from the sample, so the strongest signals are more common in it than they were.

Tests used:
Assay in all cases: glycan array binding signal (z-score within array); higher = stronger binding
Details in all cases: glycan notation: IUPAC condensed, linker removed
[1] = biological target: Fuc(a1-2)Gal(b1-3)GalNAc(b1-3)Gal(a1-4)Gal(b1-4)Glc
Method in brief: (§1)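 The binding signal is a Z-score computed within each array. Data were drawn from 3228 arrays in the Consortium for Functional Glycomics database, restricted to those with a known protein sequence. Scores were averaged over arrays of the same protein sequence at different concentrations or buffers, and over linkers, and negative values can be taken as non-binding.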

[2] = biological target: Fuc(a1-2)Gal(b1-4)[Fuc(a1-3)]GlcNAc
Method in brief: as §1

[3] = biological target: Fuc(a1-2)[Gal(a1-3)]Gal(b1-3)GlcNAc(b1-6)GalNAc
Method in brief: as §1

[4] = biological target: Fuc(a1-2)[GalNAc(a1-3)]Gal(b1-4)GlcNAc(b1-3)Gal(b1-4)GlcNAc
Method in brief: as §1

[5] = biological target: Fuc(a1-2)[GalNAc(a1-4)]Gal(b1-4)GlcNAc
Method in brief: as §1

[6] = biological target: Fuc(a1-2)[GalNAc(b1-3)]Gal
Method in brief: as §1

[7] = biological target: Fuc(a1-3)[Gal(b1-4)]GlcNAc(b1-2)Man(a1-3)[Fuc(a1-3)[Gal(b1-4)]GlcNAc(b1-2)Man(a1-6)]Man(b1-4)GlcNAc(b1-4)GlcNAc
Method in brief: as §1

[8] = biological target: Gal(a1-3)Gal(b1-3)GlcNAc(b1-3)GalNAc
Method in brief: as §1

[9] = biological target: Gal(a1-3)Gal(b1-3)GlcNAc(b1-6)GalNAc
Method in brief: as §1

[10] = biological target: Gal(a1-3)Gal(b1-4)GlcNAc(b1-6)GalNAc
Method in brief: as §1

[11] = biological target: Gal(b1-3)GlcNAc(b1-6)GalNAc
Method in brief: as §1

Gal(b1-3)GlcNAc6S = biological target: Gal(b1-3)GlcNAc6S
Method in brief: as §1

[12] = biological target: Gal(b1-3)[Neu5Ac(a2-6)]GlcNAc(b1-4)Gal(b1-4)Glc
Method in brief: as §1

[13] = biological target: Gal(b1-4)GlcNAc(b1-3)Gal(b1-4)GlcNAc
Method in brief: as §1

[14] = biological target: Gal(b1-4)GlcNAc(b1-3)Gal(b1-4)GlcNAc(b1-3)Gal(b1-4)GlcNAc(b1-3)Gal(b1-4)GlcNAc(b1-2)[Gal(b1-4)GlcNAc(b1-3)Gal(b1-4)GlcNAc(b1-3)Gal(b1-4)GlcNAc(b1-3)Gal(b1-4)GlcNAc(b1-6)]Man(a1-6)[Gal(b1-4)GlcNAc(b1-3)Gal(b1-4)GlcNAc(b1-3)Gal(b1-4)GlcNAc(b1-3)Gal(b1-4)GlcNAc(b1-2)Man(a1-3)]Man(b1-4)GlcNAc(b1-4)[Fuc(a1-6)]GlcNAc
Method in brief: as §1

Gal6P(b1-4)GlcNAc = biological target: Gal6P(b1-4)GlcNAc
Method in brief: as §1

Gal6S(b1-4)GlcNAc = biological target: Gal6S(b1-4)GlcNAc
Method in brief: as §1

[15] = biological target: GalNAc(b1-3)Gal(a1-4)Gal(b1-4)GlcNAc
Method in brief: as §1

[16] = biological target: GalNAc(b1-3)Gal(a1-4)Gal(b1-4)GlcNAc(b1-3)Gal(b1-4)Glc
Method in brief: as §1

[17] = biological target: GalNAc(b1-4)GlcNAc(b1-3)GalNAc(b1-4)GlcNAc
Method in brief: as §1

[18] = biological target: GalNAc3S(b1-4)[Fuc(a1-3)]GlcNAc
Method in brief: as §1

Glc(b1-4)Glc = biological target: Glc(b1-4)Glc
Method in brief: as §1

[19] = biological target: GlcNAc(a1-4)Gal(b1-4)GlcNAc
Method in brief: as §1

[20] = biological target: GlcNAc(b1-3)Gal(b1-4)GlcNAc(b1-3)Gal(b1-4)GlcNAc(b1-3)Gal(b1-4)GlcNAc(b1-2)Man(a1-3)[GlcNAc(b1-3)Gal(b1-4)GlcNAc(b1-3)Gal(b1-4)GlcNAc(b1-3)Gal(b1-4)GlcNAc(b1-2)Man(a1-6)]Man(b1-4)GlcNAc(b1-4)GlcNAc
Method in brief: as §1

GlcNAc(b1-3)GalNAc = biological target: GlcNAc(b1-3)GalNAc
Method in brief: as §1

[21] = biological target: GlcNAc(b1-4)GlcNAc(b1-4)GlcNAc(b1-4)GlcNAc(b1-4)GlcNAc(b1-4)GlcNAc
Method in brief: as §1

GlcNAc(b1-6)GalNAc = biological target: GlcNAc(b1-6)GalNAc
Method in brief: as §1

[22] = biological target: Man(a1-3)[Man(a1-6)]Man(a1-6)[Man(a1-2)Man(a1-3)]Man(b1-4)GlcNAc(b1-4)GlcNAc
Method in brief: as §1

[23] = biological target: Man(a1-3)[Man(a1-6)]Man(b1-4)GlcNAc(b1-4)GlcNAc
Method in brief: as §1

[24] = biological target: Man(a1-3)[Man(a1-6)]Man(b1-4)GlcNAc(b1-4)[Fuc(a1-6)]GlcNAc
Method in brief: as §1

Man(b1-4)GlcNAc = biological target: Man(b1-4)GlcNAc
Method in brief: as §1

[25] = biological target: Neu5Ac(a2-3)Gal(b1-3)GalNAc(b1-4)[Neu5Ac(a2-3)]Gal(b1-4)Glc
Method in brief: as §1

[26] = biological target: Neu5Ac(a2-3)Gal(b1-3)GlcNAc(b1-6)GalNAc
Method in brief: as §1

[27] = biological target: Neu5Ac(a2-3)Gal(b1-4)GlcNAc(b1-2)Man(a1-3)[Neu5Ac(a2-6)Gal(b1-4)GlcNAc(b1-2)Man(a1-6)]Man(b1-4)GlcNAc(b1-4)GlcNAc
Method in brief: as §1

[28] = biological target: Neu5Ac(a2-3)Gal(b1-4)GlcNAc(b1-3)Gal
Method in brief: as §1

[29] = biological target: Neu5Ac(a2-3)Gal(b1-4)GlcNAc(b1-6)GalNAc
Method in brief: as §1

[30] = biological target: Neu5Ac(a2-3)Gal6S(b1-4)GlcNAc
Method in brief: as §1

[31] = biological target: Neu5Ac(a2-6)Gal(b1-4)GlcNAc(b1-2)Man(a1-6)[Gal(b1-4)GlcNAc(b1-2)Man(a1-3)]Man(b1-4)GlcNAc(b1-4)GlcNAc
Method in brief: as §1

[32] = biological target: Neu5Ac(a2-6)GalNAc(b1-4)GlcNAc6S
Method in brief: as §1

[33] = biological target: Neu5Ac(a2-8)Neu5Ac(a2-3)Gal(b1-3)GalNAc(b1-4)[Neu5Ac(a2-8)Neu5Ac(a2-3)]Gal(b1-4)Glc
Method in brief: as §1

[34] = biological target: Neu5Ac(a2-8)Neu5Ac(a2-8)Neu5Ac(a2-8)Neu5Ac(a2-3)[GalNAc(b1-4)]Gal(b1-4)Glc
Method in brief: as §1

Neu5Gc(a2-3)Gal(b1-4)Glc = biological target: Neu5Gc(a2-3)Gal(b1-4)Glc
Method in brief: as §1

B1: DC-ASGPR S+GEE (Homo sapiens) (protein)
chain: MTRTYENFQYLENKVKVQGFKNGPLPLQSLLQRLRSGPCHLLLSLGLGLLLLVIICVVGFQNSKFQRDLVTLRTDFSNFTSNTVAEIQALTSQGSSLEETIASLKAEVEGFKQERQAVHSEMLLRVQQLVQDLKKLTCQVATINNNGEEASTEGTCCPVNWVEHQDSCYWFSHSGMSWAEAEKYCQLKNAHLVVINSREEQNFVQKYLGSAYTWMGLSDPEGAWKWVDGTDYATGFQNWKPGQPDDWQGHGLGGGEDCAHFHPDGRWNDDVCQRPYHWVCEAGLGQTSQESH
glycan array binding signal (z-score) [1]: 0.011
glycan array binding signal (z-score) [2]: -0.28
glycan array binding signal (z-score) [3]: 3.42
glycan array binding signal (z-score) [4]: 0.807
glycan array binding signal (z-score) [5]: 3.75
glycan array binding signal (z-score) [6]: 4
glycan array binding signal (z-score) [7]: -0.015
glycan array binding signal (z-score) [8]: -0.224
glycan array binding signal (z-score) [9]: 4.91
glycan array binding signal (z-score) [10]: 3.92
glycan array binding signal (z-score) [11]: 3.77
glycan array binding signal (z-score) (Gal(b1-3)GlcNAc6S): -0.332
glycan array binding signal (z-score) [12]: -0.315
glycan array binding signal (z-score) [13]: -0.268
glycan array binding signal (z-score) [14]: -0.145
glycan array binding signal (z-score) (Gal6P(b1-4)GlcNAc): -0.321
glycan array binding signal (z-score) (Gal6S(b1-4)GlcNAc): -0.262
glycan array binding signal (z-score) [15]: 4.67
glycan array binding signal (z-score) [16]: 4.39
glycan array binding signal (z-score) [17]: 3.84
glycan array binding signal (z-score) [18]: -0.27
glycan array binding signal (z-score) (Glc(b1-4)Glc): -0.376
glycan array binding signal (z-score) [19]: -0.318
glycan array binding signal (z-score) [20]: -0.276
glycan array binding signal (z-score) (GlcNAc(b1-3)GalNAc): -0.312
glycan array binding signal (z-score) [21]: -0.22
glycan array binding signal (z-score) (GlcNAc(b1-6)GalNAc): 3.74
glycan array binding signal (z-score) [22]: -0.252
glycan array binding signal (z-score) [23]: -0.021
glycan array binding signal (z-score) [24]: -0.295
glycan array binding signal (z-score) (Man(b1-4)GlcNAc): -0.339
glycan array binding signal (z-score) [25]: -0.329
glycan array binding signal (z-score) [26]: 4.84
glycan array binding signal (z-score) [27]: -0.297
glycan array binding signal (z-score) [28]: -0.325
glycan array binding signal (z-score) [29]: 4.38
glycan array binding signal (z-score) [30]: -0.32
glycan array binding signal (z-score) [31]: -0.355
glycan array binding signal (z-score) [32]: 0.608
glycan array binding signal (z-score) [33]: -0.342
glycan array binding signal (z-score) [34]: 1.61
glycan array binding signal (z-score) (Neu5Gc(a2-3)Gal(b1-4)Glc): -0.351
